The panel holds about 83,000 compounds, 20% with a hit somewhere; the sample as a whole holds those more often.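 Growth was measured after 48 h exposure to one concentration of compound in 96-well plates. Values under 10 count as active.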 Unmarked numbers belong to inactive results. Activity calls are given as the source filed them.

Holding throughout (test): NCI-60 one-dose screen, 48 h (100 = growth as untreated, 0 = no growth, -100 = all killed)
Conditions in all cases: 10 µM unless noted

For assay [1], the system named is NCI-H23 lung.
Assay [2] has as its system NCI-H322M lung.
Assay [3] has as its system HOP-62 NSCLC.
The subject of assay [4] is NCI-H460 lung.
For assay [5], the system named is HOP-92 NSCLC.
Assay [6] deals with NCI-H522 lung.
Assay [7] concerns A549/ATCC NSCLC.
The test system of assay [8] is 786-0 renal.
Assay [9] relates to COLO 205 colon.

In the case of `CCN(c1ccccc1)S(=O)(=O)c1cc([N+](=O)[O-])ccc1Cl`, the growth in assay [1] is 80.2%; in [2] it was 73.3%; in assay [3] it was 105%; in [4], 106%; in assay [5], 49.9%; in assay [6] it was 23.7%. Besides, the values for the growth in assay [7], in assay [8] and in assay [9] were 102%, 97.4% and 129%, respectively.
As for `CC(=O)Nc1cccc(-c2ccc3c(c2)NC(=O)/C3=C\c2ccc[nH]2)c1`, the growth in assay [1] was 27.8%; in assay [2], 40.9%; in assay [3], 55.3%; in [4], 21.6%; in assay [5] it was 80.8%; in assay [6] it was 16.6%. Besides, the results for the growth in assay [7], in assay [8] and in assay [9] were 40.4%, 59% and 38.8%, respectively.
Take `O=C(Nc1ncc(Cc2cc(Cl)ccc2Cl)s1)c1cccs1`: the growth is 71.6% in assay [1]; 62.7% in assay [2]; 55.1% in [3]; 33.8% in assay [4]; 48.4% in assay [5]; 43.9% in [6]. The growth in assay [7] was 38.3%; in [8], 78.3%; in [9], 67.5%.
Consider `COC(=O)C(OC(C)=O)C(OC(C)=O)c1ccc(OC)c(OC)c1` (stereo not given), for which the growth is 96.8% in assay [1]; 93.4% in assay [2]; 98.2% in [3]; 104% in assay [4]; 110% in assay [5]; 85.9% in [6]. The values for the growth in assay [7], in assay [8] and in assay [9] were 80.1%, 101% and 123%, respectively.
Regarding `Cc1ccc(S(=O)(=O)Nn2c3c(cc(-c4nc5ccccc5s4)c2=O)CCCCCC3)cc1`, the growth in assay [1] was 94.8%; in assay [2], 100%; in [3], 94.9%; in [4] it was 104%; in [5], 85.4%; in assay [6], 89.1%. Further, the growth is 101% in [7], 101% in [8] and 119% in assay [9].
For `COc1cccc(-c2nc3occn3c2-c2ccnc(NCCNS(=O)(=O)c3cccc4ccccc34)n2)c1`, the growth is 103% in assay [1]; 104% in assay [2]; 103% in assay [3]; 101% in assay [4]; 122% in assay [5]; 102% in assay [6]. Moreover, the growth was 105% in assay [7], 97.8% in assay [8] and 96% in assay [9].
Regarding `COc1cc(F)c(/C=C/c2cc(/C=C/c3cc(OC)c(OC)cc3F)on2)cc1OC`, the growth in [1] was 79.4%; in assay [2], 96%; in [3] it was 107%; in assay [4] it was 72.1%; in [5], 88.4%; in [6], 62.3%. For the same molecule, the results for the growth in assay [7], in assay [8] and in assay [9] were 81.3%, 87.3% and 80%, respectively.
In the case of `CC(C)(C)c1ccc(NS(=O)(=O)c2ccc3nc(NC(=O)c4cnccn4)[nH]c3c2)cc1`, the growth in assay [1] was 52%; in assay [2] it was 41.9%; in assay [3], 53.4%; in [4], 6.16% (active); in assay [5], 36.7%; in [6], 20.4%. Besides, the growth is 38.8% in assay [7], 30% in assay [8] and 21.7% in assay [9].
For the molecule `N#C/C(=C\c1ccc([N+](=O)[O-])s1)c1nc2cc(Cl)ccc2s1`, the growth was 2.73% (active) in assay [1]; 99.3% in [2]; 12.6% in assay [3]; 6.38% (active) in assay [4]; -37.8% (active) in [5]; -35.9% (active) in [6]. Moreover, the growth in [7] is 25.1%; in assay [9] it was -26.6% (active).
Take `Cc1cccc(NC(=O)Nc2ccc(-n3cnc4cc(-c5ccc(O)cc5)ccc43)cc2)c1`: the growth in [1] was 27.7%; in assay [2] it was 69.8%; in [3] it was 39.3%; in assay [4], 9.07% (active); in assay [5], 81.1%; in assay [6] it was 6.16% (active). Moreover, the growth in [7] was 24.9%; in [8] it was 36.2%; in assay [9], 69.1%.
As for `OC(c1cccc(C(F)(F)F)c1)c1cnccc1NC1CCCCC1` (stereo not given), the growth in assay [1] is 60.9%; in assay [2], 90.2%; in assay [3] it was 87.4%; in assay [4], 82.8%; in [5], 45.4%; in assay [6], 82.4%. Besides, the figures for the growth in [7], in assay [8] and in assay [9] were 75.8%, 73.7% and -39.9% (active), respectively.
For `O=C(c1nnc(Nc2ccccc2Br)o1)c1c[nH]c2ccccc12`, the growth is 88.1% in [1]; 94.6% in assay [2]; 79.2% in [3]; 99.2% in assay [4]; 97.9% in assay [5]; 98.2% in assay [6]. Besides, the growth in assay [7] is 88.2%; in [8] it was 103%; in assay [9], 98.9%.
On to `COc1cc2c(cc1OC)C(=O)/C(=C/c1cc(C)c(O)c(C)c1)S2`, for which the growth in [1] is 39.2%; in assay [2], 50.4%; in assay [3], 39.4%; in assay [4], 18.5%; in assay [5] it was 88.6%; in assay [6], -7.24% (active). The growth in [7] is 36.9%; in assay [8], 39.6%; in [9] it was 104%.
Regarding `COc1cccc(/C=N/NC(=O)c2cnn3c2NC(c2ccccc2)C3)c1Oc1ccccc1` (stereo not given), the growth is 95.5% in assay [1]; 102% in [2]; 74.3% in assay [3]; 88% in [4]; 105% in assay [5]; 54.2% in assay [6]. In addition, the figures for the growth in assay [7], in assay [8] and in assay [9] were 73%, 79.8% and 79.6%, respectively.
